# APP 5UTR inh = inhibitors of APP translation via 5'UTR reporter, primary screen, APP 5'UTR luciferase, SH-SY5Y cells; 0.82% of 190,000 active; AID 1285, 2008; SH-SY5Y APP 5'UTR-luciferase reporter, luminescence; inhibition, % at 2 µM;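 active means inhibition above a set limit, derived from the sample mean plus 3 SD, cut at about 45% in these data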
# Ba/F3 V617F tox = reduced viability of JAK2V617F-dependent Ba/F3 cells, primary screen, JAK2V617F inhibitor project, cell-based, Ba/F3 EpoR-JAK2V617F, luminescence | ATP luminescence | inhibition, % at 5.6 µM | 1.1% of 220,000 active | AID 1446, 2008;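 active means inhibition above the campaign mean plus 3 SD over all tested compounds, cut at about 24% in these data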;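 further: cytokine-independent growth of Ba/F3 cells driven by EpoR plus mutant JAK2; 0% = DMSO-treated cells and 100% = JAK inhibitor I control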
# BaF3 tox = parental Ba/F3 cell viability inhibition, counter-screen for JAK2V617F inhibitor project, murine pro-B, CellTiter-Glo luminescence; CellTiter-Glo ATP luminescence; inhibition, % at 5.6 µM; 1.1% of 220,000 active; AID 1486, 2009;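 active means inhibition above a per-campaign cutoff, the mean inhibition of all tested compounds plus 3 SD, cut at about 27% in these data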;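 further: 0% = DMSO wells and 100% = JAK Inhibitor I control wells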
# KLF5 inhibitor = KLF5 expression inhibitors, primary screen, DLD-1 cells, luminescence; DLD-1 KLF5 promoter-luciferase reporter; inhibition, % at 5 µM; 0.23% of 290,000 active; AID 1700, 2009;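 active means inhibition above a per-plate limit of that plate's mean compound inhibition plus 3 SD, cut at about 60% in these data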;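 further: 0% = DMSO wells and 100% = LY294002 at 200 µM; higher means less KLF5 promoter-driven luciferase light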
# aSyn 5UTR inh = MLPCN primary screen, SNCA 5' untranslated region. alpha-synuclein 5'UTR reporter, inhibitor activity. inhibition, % (tested at 7.5 µM). 0.82% of 300,000 active; in the data active means inhibition above about 60%;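 further: H4 neuroglioblastoma cells stably carrying SNCA 5'UTR luciferase fusion; 0% = DMSO wells and 100% = positive control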
# IEC-6 tox-1 = cytotoxicity in IEC-6 intestinal epithelial cells, primary screen, cytotoxicity control for KLF5 inhibitor project, cell-based, luminescence. IEC-6 cytotoxicity, luminescence viability. inhibition, % at 5 µM. 0.78% of 290,000 active;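 further: 0% = plate median of test compound wells and 100% = cytotoxic reference compound wells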
# KLF5 inh confirm = KLF5 expression inhibitors, confirmation, DLD-1 cells, luminescence. shares compounds with KLF5 inhibitor. DLD-1 KLF5 promoter firefly luciferase reporter. inhibition, % at 4 µM. 79% of 610 active;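 active means inhibition above a set limit taken from the earlier primary screen, cut at about 63% in these data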;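 further: 0% = DMSO wells and 100% = LY294002 at 200 µM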
# IEC-6 tox-2 = cytotoxicity in rat IEC-6 cells, cytotoxicity control for KLF5 inhibitor project, cell-based, luminescence, triplicate; shares compounds with KLF5 inhibitor; IEC-6 rat intestinal cells, viability luminescence; inhibition, % at 4 µM; 56% of 610 active; in the data active means inhibition above about 23%;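 further: cells exposed to compounds for 48 hours before viability read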
# IEC-6 cytotox cf = cytotoxic compounds in IEC-6 epithelial cells, confirmation, cytotoxicity control, cell-based, luminescence | shares compounds with IEC-6 tox-1 | IEC-6 rat intestinal epithelial viability | 63% of 1,900 active | AID 1907, 2009 | inhibition, % at 5 µM;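 further: 0% = vehicle and 100% = reference cytotoxic drug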
# Numbers without * were called inactive; x = not tested or not shown. Shown are actives, neighbours in structure and some others; about 2.2% of the full set was active somewhere. Unless noted, no stated cut-off is given here; in the data, active means inhibition above about 22%; inactive means the rest.
SMILES,APP 5UTR inh,Ba/F3 V617F tox,BaF3 tox,KLF5 inhibitor,aSyn 5UTR inh,IEC-6 tox-1,KLF5 inh confirm,IEC-6 tox-2,IEC-6 cytotox cf
CCOc1ccc2c(c1)sc(N)[n+]2Cc1cc(C)cc2cccnc12,94*,86*,80*,76*,55,76*,73*,67*,x
Cc1ccc2nc(C)c(CN3CCN(c4ccc([N+](=O)[O-])cc4Cl)CC3)n2c1,x,x,x,-7,52,26*,x,x,47*
CCOC(=O)c1c(NC(=O)c2ccc(S(=O)(=O)N3CCOCC3)cc2)sc2c1CC(C)(C)NC2(C)C,x,x,x,-35,-25,-6,x,x,x
Cc1ccc(-c2cc(=O)c3cc(C)ccc3[nH]2)cc1,-115,2,7,-51,-36,8,x,x,x
COc1cc(C(=O)NCCC(=O)N2CCC3(CC2)NCCc2[nH]cnc23)cc(OC)c1OC,x,x,x,-15,-12,-6,x,x,x
NS(=O)(=O)c1ccc(NCc2cc(Cl)ccc2OCc2ccc(F)cc2)cc1,-6,1,5,3,15,-3,x,x,x
CNC(=O)c1c(NC(=O)CCS(=O)(=O)c2ccc(C)cc2)sc(C)c1C,x,x,x,x,4,x,x,x,x
Brc1ccc(C2=Nn3c(nnc3-c3n[nH]c4c3CCC4)SC2)cc1,94*,75*,81*,67*,86*,77*,67*,63*,59*
CC(=O)c1ccc(OCC(=O)NC2CCCN(Cc3ccccc3F)C2)cc1 (stereo not drawn),x,x,x,-4,14,-4,x,x,x
C/C(=N\NC(=O)c1nnn(-c2nonc2N)c1-c1ccccc1)c1ccccc1O,x,x,x,62*,60,96*,85*,63*,75*
O=C(Nc1ccc(-c2nc3ccccc3[nH]2)cc1)c1c(F)c(F)c(F)c(F)c1F,-5,-2,1,-17,-5,-2,x,x,x
CCc1ccc2nc(Nc3ccc(OC)cc3OC)c(C#N)cc2c1,-4,-1,-2,-21,-37,2,x,x,x
CC(C)Oc1ccc(C(=O)Nc2nc3ccccc3[nH]2)cc1,x,x,x,87*,81*,14,78*,6,x
O=C1NNC(c2ccccc2)=N/C1=C\c1ccco1,x,-1,0,-12,24,-5,x,x,x
CCn1c(SCC(=O)NC2CCCCC2)nnc1C(CO)NC(=O)c1ccccc1 (stereo not drawn),x,x,x,-19,5,-1,x,x,x
CCOc1ccc(N(CC(=O)N/N=C/c2cc(Br)c(C)o2)S(C)(=O)=O)cc1,-20,-2,0,10,-1,-4,x,x,x
C=CS(=O)(=O)c1ccc(Oc2ccc(S(=O)(=O)C=C)cc2)cc1,90*,84*,68*,77*,-108,76*,47,38*,x
CCCCCCCCCC[n+]1cccc2c3ccccc3ccc21,24,101*,92*,96*,-37,52*,65*,38*,36*
COc1cccc(N2CCN(C(=O)c3ccc(CS(=O)c4ccc(C)cc4)o3)CC2)c1 (stereo not drawn),x,x,x,74*,97*,85*,92*,85*,59*
COc1cc(C(=O)N/N=C/C2CC=CCC2)cc(OC)c1OC (stereo not drawn),93*,83*,79*,64*,108*,90*,-13,-6,0
CC(=O)c1cccc(CN2CCCC(C(=O)Nc3cccc(-n4cccn4)c3)C2)c1 (stereo not drawn),x,x,x,-13,15,-2,x,x,x

# Screening results from PubChem.
